Experimental data from PubChem BioAssay AID686979 (National Center for Advancing Translational Sciences (NCATS), 2013).
Out of some 420,000 compounds screened, about 50,000 (12%) were called active. A call without a number means that no potency is given here. Another 26% or so got no clear call; they are omitted. Calls come from the whole dose curve; as a rule, active = well fitted inhibition curve with a large enough effect; inconclusive = small, poorly fitted or top-dose-only effect; inactive = flat fitted curve, though single readings scatter. The full list was thinned out, with actives kept by preference.

Test: qHTS for Inhibitors of human tyrosyl-DNA phosphodiesterase 1 (TDP1): qHTS in cells in presence of CPT; note: nearly all actives have a fitted effect of over 55% in size
Conditions: chicken DT40 Tdp1-/-;hTDP1 cells + 20 nM CPT, ATP luminescence, 48 h; series mostly up to 46.2 µM
How it was run: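 Chicken DT40 Tdp1-/- cells stably complemented with human TDP1 were seeded at 400 cells/well in medium containing 20 nM camptothecin, exposed to pin-transferred compounds, and grown at 37 °C for at least 48 hr. Viability was read as ATP luminescence.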
Potency is the fitted concentration of half-maximal effect.

Structure (SMILES)	Potency	activity change, negative = growth inhibition
CC1CN(C(=O)N2CCC(C(=O)NCc3cccs3)CC2)c2ccccc2O1 (centres undefined)	inactive	
CN1CCN(C(=O)/C(=C\c2ccc3c(c2)OCO3)NC(=O)c2cccs2)CC1	inactive	
COc1cc(NC(=S)NNC(=O)CC(C)C)c(OC)cc1Cl	inactive	
CCOC(=O)c1cn(CC)c2cc(F)c(F)cc2c1=O	inactive	
O=C1NCC(c2ccccc2)(c2ccccc2)C(=O)N1	inactive	
O=C(COC(=O)c1cc(S(=O)(=O)N2CCOCC2)ccc1F)NC1CC1	inactive	
CCc1c(-c2ccc(F)cc2)ncn1Cc1cccc(-c2ccccc2)c1	11.6 µM (active)	
CC(C)(C)CC(=O)Nc1nnc(SCC(=O)NCc2cccs2)s1	inactive	
Cc1ccc(SCC2=NNC(=O)C2)cc1	inactive	
CC[C@]12c3[nH]c4cc(CCC(=O)N(C)C)ccc4c3CCN1C(=O)[C@@H](CC(=O)NCCCn1ccnc1)C[C@@H]2C(=O)N1CCN(C(=O)C2CC2)CC1	inactive	
Cc1noc(C)c1S(=O)(=O)N(C)C[C@H]1OCCCC[C@@H](C)Oc2ccc(NC(=O)CCCN(C)C)cc2C(=O)N([C@H](C)CO)C[C@@H]1C	inactive	
CCOC(=O)c1ccc(N2C(=O)CC(Sc3nc(O)c(CC)c(=O)[nH]3)C2=O)cc1 (centres undefined)	inactive	
COc1ccc(/C=C(/NC(=O)c2ccco2)C(=O)Nc2ccc(C(C)=O)cc2)cc1	inactive	
C[C@H](NC(=O)C1CC(=O)N(c2ccc3c(c2)OCO3)C1)C(=O)NCc1ccco1 (some centres undefined)	inactive	
COc1cccc(NC(=O)N2C3CCCC2CC(NC(C)=O)C3)c1 (centres undefined)	inactive	
CCN(CC)C(=O)CSc1nc2ccsc2c(=O)n1Cc1ccccc1Cl	18.4 µM (active)	
COc1ccc(COC(=O)NC(C(=O)O)c2ccccc2)cc1 (centres undefined)	inactive	
CCOC(=O)N1CCC(Nc2c(NCCCN3CCN(c4ccc(OC)cc4)CC3)c(=O)c2=O)CC1	inactive	
Cc1ccc(C(=O)NCC(c2cccs2)N(C)C)cc1S(=O)(=O)N1CCOCC1 (centres undefined)	inactive	
N#Cc1ccc(OCC(=O)Nc2nc(-c3ccccn3)cs2)cc1	1.64 µM (active)	
COc1ccc(NC(=O)NC(C)c2c(-n3cccc3)sc(C)c2C)cc1OC (centres undefined)	16.4 µM (active)	
COc1ccc(NC(=O)c2oc3ccc(S(=O)(=O)N4CCOCC4)cc3c2C)cc1	11.6 µM (active)	
Cc1nn2c(=O)cc(COC(=O)c3cccc(NC(=O)COc4ccccc4Cl)c3)nc2s1	inactive	
COc1ccccc1CNC(=O)CCCn1c(=O)c2ccccc2n(CC(=O)Nc2ccc(C)cc2Cl)c1=O	14.6 µM (active)	
COc1ccc(OCC(=O)NNC(=O)c2cccc(C)c2)cc1	inactive	

Structure (SMILES)	Potency	activity change, negative = growth inhibition
Cc1cc(C)cc(NS(=O)(=O)c2ccc(F)cc2)c1	inactive	
CCOC(=O)N1CCc2c(sc3c2C(=O)NC(c2ccccc2F)N3)C1 (centres undefined)	20.6 µM (active)	
CCOc1ccc(CNC(=O)CCC(=O)N2CCSc3ccccc32)cc1	inactive	
COc1ccc(NC(=O)NCCN2CCN(c3ccc(C)cc3)CC2)c(Cl)c1	inactive	
CCOC(=O)c1cc(-c2ccc(F)cc2)n(CC(=O)NCc2ccccn2)c1C	inactive	
COCCCNC(=O)Cn1cc(/C=C(\C#N)C(=O)N2CCN(c3ccccc3)CC2)c2ccccc21	inactive	
Cc1ccc2nc3c(cc(C(=O)NCCc4ccccc4)c(=N)n3CC3CCCO3)c(=O)n2c1 (centres undefined)	20.6 µM (active)	
Cc1noc(C)c1NC(=O)N(C)C[C@@H]1Oc2cc(Br)ccc2S(=O)(=O)N([C@@H](C)CO)C[C@H]1C	inactive	
CCc1nc2onc(C)c2c(=O)n1CC(=O)O	inactive	
COc1ccccc1-c1ccnc(-n2ncc(C(=O)NCCCN3CCOCC3)c2C)n1		7.6% [at 9.04 µM] (inactive)
O=C(c1cccnc1NCc1ccccc1)N1CCOCC1	inactive	
Cc1nc(=O)c(-c2ccccc2)c(C)n1-c1ccc(Br)cc1	inactive	
S=c1[nH]nc(-c2cccnc2)n1/N=C/C(Cl)=C\c1ccccc1	20.6 µM (active)	
Cc1ccc(-c2noc(CC(c3ccccc3)c3ccccc3)n2)cc1	inactive	
O=C(CNC(=O)c1ccccc1Br)NNC(=O)c1cccs1	inactive	
CCCCC[C@@H]1C=C(C(=O)OCC)[C@H](c2ccccc2)N1S(=O)(=O)c1ccc(C)cc1	14.6 µM (active)	
COc1ccc(C2=NOC(C(=O)NCc3ccco3)C2)cc1OC (centres undefined)	2.59 µM (active)	
Cc1cccc(C(=O)OC(C)C(=O)NC2CCCc3ccccc32)c1O (centres undefined)	inactive	
O=C(Cc1ccc(S(=O)(=O)N2CCOCC2)s1)NCCOc1ccccc1F	inactive	
CCCn1c(N)c(C(=O)CSc2nc3ccccc3c(=O)n2-c2ccc(OC)cc2)c(=O)[nH]c1=O	inactive	
O=C(NN1C(=O)C2C3C=CC(C3)C2C1=O)c1ccco1 (centres undefined)	inactive	
Cc1c(Cl)cccc1NC(=O)NCc1ccc(C)n1C	inactive	
COCCNc1nc(-c2ccccc2)nc2c1oc1ccccc12	inactive	
C[N+]1(CC(=O)c2cccs2)CCOCC1	inactive	
COc1cccc(C=CC(=O)C=CC=Cc2ccccc2)c1	20.6 µM (active)	

Structure (SMILES)	Potency	activity change, negative = growth inhibition
O=C(OCCN=C1NS(=O)(=O)c2ccccc21)c1cccc([N+](=O)[O-])c1	inactive	
CN1C(=O)CC(c2ccccc2)C1=O (centres undefined)	inactive	
O=C(Nc1n[nH]c(C(F)(F)F)n1)c1cccs1	inactive	
C[C@H](NC(=O)c1ccccc1Cl)C(=O)OCCOc1cccc(Cl)c1	inactive	
COc1cc(C(=O)NCCS(=O)(=O)N2CCN(c3ccccc3)CC2)cc(OC)c1OC	20.6 µM (active)	
Cc1csc(=O)n1CCC(=O)OCC(=O)Nc1ccc(N2CCOCC2)cc1	inactive	
Cc1nnc2n1N=C(c1ccccc1)CS2	inactive	
COc1ccccc1CCNC(=O)CN1C(=O)NC2(CCCC2)C1=O	inactive	
CCN(CC(=O)NC1CCS(=O)(=O)C1)c1nc(-c2cccnc2)nc2ccccc12 (centres undefined)	inactive	
CCn1c(CNC(=O)c2ccc(OC)c(OC)c2)nnc1SCC(=O)Nc1ccccc1	inactive	
CC(CC(=O)N1CCN(S(=O)(=O)c2ccccc2)CC1)n1cncn1 (centres undefined)	inactive	
CCCc1cc(C(=O)Nc2ccc(C(=O)OC)cc2)cs1	inactive	
CCOc1cc(C)ccc1OCc1nnc(SCC(=O)Nc2cccc(C(=O)O)c2)n1-c1ccccc1	inactive	
Cc1ccc(C(NC(=O)C2CCN(CCOc3ccc(Cl)cc3Cl)CC2)c2ccccn2)cc1 (centres undefined)	25.9 µM (active)	
CC1CCCCC1NC(=O)COC(=O)Cc1ccc(Br)cc1 (centres undefined)	inactive	
CN(C)c1nc(NN)nc(Nc2ccc(F)cc2)n1	inactive	
COc1ccc(NC(=O)COC(=O)C2COc3ccccc3O2)cc1 (centres undefined)	inactive	
COC(=O)c1cccc(N2C(=O)C3C4C=CC(CC4)C3C2=O)c1 (centres undefined)	inactive	
CCOC(=O)C(=CNc1cccc(C)n1)C(=O)OCC	inactive	
COc1cc([N+](=O)[O-])cc([N+](=O)[O-])c1NC(=O)N1CCOCC1	inactive	
CC(C)c1ccc(NS(=O)(=O)c2ccc3[nH]cc(C(=O)NC4CCCC4)c(=O)c3c2)cc1	inactive	
Cc1cccc(C)c1NC1=NC(=S)N(c2ccc(N(C)C)cc2)C1(C)C	inactive	
CCCCSc1ncnc2c1sc1nc(N3CCOCC3)c3c(c12)CCCC3	inactive	
CCN(CC)S(=O)(=O)c1cccc(C(=O)Nc2ccccc2)c1	20.6 µM (active)	
CCCCN(CC)CCCNC(=O)CS(=O)(=O)Cc1nc(-c2cccc(OC)c2)oc1C	inactive	

Structure (SMILES)	Potency	activity change, negative = growth inhibition
COc1ccccc1CN1CCC(CNC(=O)c2cnn(-c3cccc(Cl)c3)c2C2CCN(C(=O)OC(C)(C)C)CC2)CC1	7.31 µM (active)	
COc1cc(-c2nnc(NC(=O)C3=COCCO3)o2)cc(OC)c1OC	inactive	
CN(C1CCS(=O)(=O)C1)S(=O)(=O)c1ccc2ccccc2c1 (centres undefined)	inactive	
Cc1ccccc1NC(=O)Cn1c(=O)n(CC2CCCO2)c(=O)c2ccccc21 (centres undefined)	inactive	
COCC(=O)N=Nc1c(O)[nH]c2ccccc12	inactive	
CCCC(C)C(=O)Nc1ccc(NC(C)=O)cc1 (centres undefined)	inactive	
Cc1[nH]c2ccccc2c1C(=O)CN1CC(C)CC(C)C1 (centres undefined)	11.6 µM (active)	
O=C(Cc1cccs1)Nc1cccc(-c2nc3ccccc3[nH]2)c1	inactive	
Cc1ccccc1OCCOc1ccc([N+](=O)[O-])cc1/C=N/n1cnnc1	1.16 µM (active)	
CN(C(=O)c1ccc(NC(=O)Cc2cccc(NC(=O)C3CCN(C(=O)c4ccccc4)CC3)c2)cc1)C1CC1	inactive	
O=C(c1cccc(Cn2cccn2)c1)N1CCOc2c(cc(-c3csc4ccccc34)cc2OC2CCOC2)C1 (centres undefined)	18.4 µM (active)	
CN1OC[C@@H]2CN(S(=O)(=O)c3cccc(C(F)(F)F)c3)[C@H](c3ccc(-c4cc5ccccc5o4)cc3)C[C@@H]21	inactive	
COc1ccccc1NC(=O)C1=C(C)Nc2ncnn2C1c1ccc(C)o1 (centres undefined)	inactive	
Cc1ccc(C(=O)Nc2ccc3c(c2)OCCO3)cc1S(=O)(=O)N1CCOCC1	inactive	
C=Cc1ccc(C(=O)N2CCCC(CCC(=O)N3CCN(c4ccccn4)CC3)C2)cc1 (centres undefined)	inactive	
O=C(OCCN1CCOCC1)C1(c2ccccc2)CCCCC1	inactive	
CCCOC1CCCN(Cc2cn(C)nc2-c2ccccc2F)C1 (centres undefined)	inactive	
C/C(=N\Nc1ccc(S(N)(=O)=O)cc1[N+](=O)[O-])c1cccs1	inactive	
COCCN1C(=O)C(=O)/C(=C(/O)c2ccc(S(=O)(=O)N3CCOCC3)cc2)C1c1ccc(O)c(OC)c1 (centres undefined)	inactive	
Cc1ccc(S(=O)(=O)c2c[nH]c3ccc(C)cc3c2=O)cc1	inactive	
O=C(CCSCc1ccccc1F)N1CCN(c2ccc(Cl)cc2)CC1	23.1 µM (active)	
Cn1c(=S)sc2ccc3ccccc3c21	inactive	
COc1cc(C(=O)Nc2ccc(OCc3cc(=O)n4cc(C)sc4n3)cc2)cc(OC)c1OC	inactive	
Cc1ccc(-c2cc(-c3coc4ccccc4c3=O)c3c(n2)-c2cc(Cl)ccc2OC3)cc1	inactive	
